Integrin act MD = qHTS for Activators of Integrin-Mediated Alleviation for Muscular Dystrophy; alpha7betagal myoblasts, beta-gal FDG fluorescence, 48 h; Potency, µM (doses to about 38.3 µM), most hits filed as activators; 350,000 tested, 0.064% active; active means well fitted activation curve with a large enough effect; inconclusive means small, poorly fitted or top-dose-only effect; inactive means no such curve, though single readings can be large or run the other way; further: nearly all actives have a fitted effect of over 60% in size
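Alpha7betagal+/- myoblasts (passage 13) were plated 16-24 hr, then exposed to compounds (1:260 dilution of DMSO stock) for 48 hours at 37C. After MPER lysis, β-galactosidase reporter activity was read as FDG fluorescence (ex 480/em 540) after 30 minutes.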
D3 antag = qHTS of D3 Dopamine Receptor Antagonist: qHTS. D3R cells, DiscoveRx beta-arrestin luminescence, antagonist mode; hits give low values. max response, negative = inhibition, %. 360,000 tested, 2.5% active; in the data active means max response below about -50%; inconclusive means no clear call, values can overlap the other calls
Target sequence (P35462 whole entry, looked up): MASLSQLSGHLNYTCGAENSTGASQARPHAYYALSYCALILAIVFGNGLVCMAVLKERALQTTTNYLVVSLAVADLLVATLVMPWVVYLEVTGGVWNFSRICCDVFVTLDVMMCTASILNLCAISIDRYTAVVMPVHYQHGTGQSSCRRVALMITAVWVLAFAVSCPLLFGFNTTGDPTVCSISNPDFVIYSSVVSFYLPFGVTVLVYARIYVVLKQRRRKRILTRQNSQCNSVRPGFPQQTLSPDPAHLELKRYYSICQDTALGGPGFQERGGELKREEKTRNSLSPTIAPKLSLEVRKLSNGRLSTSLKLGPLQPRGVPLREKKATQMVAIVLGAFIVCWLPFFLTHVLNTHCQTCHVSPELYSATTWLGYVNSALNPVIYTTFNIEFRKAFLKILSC
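Cells plated overnight at 1500 cells/well, then exposed to library compounds with dopamine controls for 90 minutes at 37 degrees C. DiscoveRx reagent added for 30–60 minutes at room temperature; luminescence read, quantitative HTS format.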
DRD3 agonist = qHTS of D3 Dopamine Receptor Agonist: qHTS. D(3) dopamine receptor (Homo sapiens), P35462. D3R DiscoveRx beta-arrestin cells, luminescence, 90 min. max activation, %. 410,000 tested, 0.58% active. AID 652048, 2013; in the data active means max activation above about 30%
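Agonist mode: compounds and dopamine controls were applied to plated cells for 90 min at 37 degrees C after an overnight attachment at 1500 cells/well. Luminescent read-out followed 30 - 60 minutes at room temperature with DiscoveRx detection reagent.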
Numbers stand for hits; . = inactive; ? = inconclusive; / = not tested or not shown; ! = a repeat was not active; [ ] = remark or other dose. Shown are actives, neighbours in structure and some others; about 2.9% of the full set was active somewhere.

SMILES	Integrin act MD	D3 antag	DRD3 agonist
CC(C)c1ncc(C(O)c2cccc3ccccc23)n1C (centres undefined)	.	.	.
CCc1nccn1S(=O)(=O)c1ccc(OC)c(C)c1C	.	.	.
O=Cc1cnc(N2CCCCC2)s1	11µM	.	.
CCOC(=O)C1CCN(Cc2ccccc2C)CC1	.	.	.
COc1ccc(C(=O)C2CCN(C(=O)Nc3ccc(C)cc3)CC2)cc1	.	.	.
CCOCCCNC(=S)NC1CC2CCC(C1)N2Cc1ccccc1 (centres undefined)	.	-62	.
O=C1C=C(NCc2ccccc2)CCC1	.	.	.
CCOc1ccc(C(=O)NCCN2CCCCC2)c(OCC)c1	.	.	.
CSc1ccc(CN(C)CC(=O)N(C)CC(=O)Nc2ccccc2Br)cc1	.	.	.
COc1cccc(Nc2cc(C)nc3ccccc23)c1	.	-56	.
COc1cccc(C(=O)COc2cccc(NC(=O)c3cccc([N+](=O)[O-])c3)c2)c1	.	-51.1	.
COC(=O)CSc1snnc1-c1ccc(F)cc1	.	.	.
CCN(CC)CCCNc1oc(-c2ccc(OC)c(OC)c2)nc1C#N	.	.	.
CCCN(C(=O)c1cc2c(s1)-c1ccccc1SC2)c1ccccc1F	/	/	.
COc1cccc(OCCN2CCN(c3ncnc4c3cnn4-c3ccccc3)CC2)c1	.	.	48
COc1ccc(C(CNC(=O)c2ccc(-c3ccccc3)cc2)N(C)C)cc1OC (centres undefined)	.	.	.
COc1ccc(N2CCN(CCCNC(=O)Nc3ccccc3)CC2)cc1	.	.	.
O=C(/C=C/c1ccccc1)N1CCN(CC(O)COc2ccccc2)CC1 (centres undefined)	.	-71.1	.
CCN(CC)S(=O)(=O)c1ccc2c(c1)C(=NO)c1cc(S(=O)(=O)N(CC)CC)ccc1-2	.	-80	.
Cc1ccc2c(c1)C(C)CC(C)(C)N2C(=O)NC1CCCCC1 (centres undefined)	.	-54.3	.
COc1cc([N+](=O)[O-])cc(/C=N/NC(=O)c2ccc(NC(=O)c3ccc(C)cc3)cc2)c1O	.	.	.
CCCOc1c(OC)cc(Cl)cc1C1NC(=O)NC(C)=C1C(=O)NCc1ccccc1 (centres undefined)	.	.	.
C/C(=N\NC(=S)Nc1cccc(C)c1)c1cccc(N)c1	.	.	.
CCCS(=O)(=O)c1nc(S(=O)(=O)c2ccc(C)cc2)c(N2CCCCC2)s1	.	.	.
CCN(Cc1nc(-c2ccc(OC)c(OC)c2)no1)C(=O)c1ccc2c(c1)OCO2	.	.	.
SMILES	Integrin act MD	D3 antag	DRD3 agonist
COc1cc(NC(=O)CCS(=O)(=O)c2ccc3nc(C)sc3c2)cc(OC)c1OC	.	.	.
CCCn1c(Nc2ccc(Cl)cc2)nc2ccccc21	.	.	.
CCOc1cc(NC(=O)C(C)C)c(OCC)cc1NC(=O)Nc1ccccc1	.	.	.
CCOC(=O)Cc1csc(NC(=S)NC(=O)c2cc(OC)c(OC)c(OC)c2)n1	3.55µM	.	.
CCN1c2ccccc2-c2nc3ccccc3n2C1c1ccco1 (centres undefined)	.	-50	.
Cc1ccc(NC(=O)CCN2C(=O)NC(C)(C)C2=O)cc1F	.	.	.
COc1ccc(-c2c(C)sc(NC(=O)c3ccnn3C)c2C#N)cc1	.	.	54.5
COc1cccc(CNc2nc3cc(-c4ccccc4)sc3c(=O)n2C)c1	/	.	.
Cc1ccc2oc(/N=C(\N)NC(=O)C3CC3)nc2c1	.	.	.
CCCN(CCC)Cc1cc2ccccc2c2c1COC2	.	-64	.
CCCCN(C(=O)c1cccc(-n2cnnn2)c1)c1c(N)n(CC(C)C)c(=O)[nH]c1=O	.	.	.
CCOC(=O)C1CCCN(C(=O)c2cc3nc(-c4cccc(OC)c4)cc(C(F)(F)F)n3n2)C1 (centres undefined)	.	.	52
CC1CCN(Cc2c(C(=O)N3CCc4ccccc4C3)nc3ccc(Cl)cn23)CC1	?	-89	.
O=C(CCOc1ccccc1)NCC(c1ccco1)N1CCCCC1 (centres undefined)	.	.	.
S=C(N/N=C1\C2CN3CCN(C2)CC1(c1ccccc1)C3)Nc1ccccc1	.	.	.
Cc1ccc(-c2oc3ncnc(N)c3c2-c2ccc(C)cc2)cc1	.	.	.
COc1cc(CNCCN2CCOCC2)ccc1OCC(=O)NC(C)(C)C	.	.	.
CC1(C)CC(=O)C2=C(C1)OC(/N=C/N1CCOCC1)=C(C#N)C2c1ccccc1 (centres undefined)	.	.	.
COC(=O)N(NC(=O)C(O)(c1ccccc1)c1ccccc1)c1ccccc1	.	.	.
Cc1ccc(OCC(=O)Nc2cccc(C(=O)OCc3cc(=O)n4nc(C)sc4n3)c2)cc1	/	/	.
Cc1cc2ccccc2c(=O)n1CC(=O)Nc1ccc2c(c1)OCCO2	.	.	.
Cc1nn(CCc2n[nH]c(=S)n2-c2ccc(F)cc2)c(C)c1[N+](=O)[O-]	.	.	.
OCCC1CN(Cc2ccsc2)CCN1C1CCCC1 (centres undefined)	.	.	.
COc1ccc(CN2CCN(Cc3ccccc3)C(CCO)C2)cc1OC (centres undefined)	.	-72	.
CCOc1ccccc1N1CCN(CC(O)COC2CCCc3ccccc32)CC1 (centres undefined)	.	-88.8	.
SMILES	Integrin act MD	D3 antag	DRD3 agonist
CCCNC(=O)Nc1cccc(C(=O)OC)c1	?	.	.
CCN(CC)c1c([N+](=O)[O-])c(=O)n(C)c2ccccc12	.	.	.
COc1ccccc1-c1nnc(NC(=O)c2ccc(S(=O)(=O)N3CCOCC3)cc2)o1	.	.	.
NCCS	/	-85	65!
CC(/C=C1\SC(=S)N(NC(=O)c2ccncc2)C1=O)=C\c1ccccc1	.	.	.
O=C(CSCc1ccc(F)cc1)N1CCN(c2ccc(Cl)cc2)CC1	/	/	80.3
O=c1c2ccccc2cnn1-c1ccc(Br)cc1	.	.	.
COc1cc([N+](=O)[O-])cc(/C=N/NC(=O)C(C)Nc2cccc(C)c2)c1O (centres undefined)	.	-55	.
COc1cc2c(c(OC)c1OC)-c1ccc(OC)c(=O)cc1C(NC(C)=O)CC2 (centres undefined)	.	.	.
CCC(=O)OCCNc1cc(Sc2nc3ccccc3s2)c2nonc2c1[N+](=O)[O-]	.[7.66 µM]	-87.8	.
Cc1ccc(S(=O)(=O)c2nc(Nc3ccccc3)sc2Cl)cc1	.	.	.
CC(Nc1ccc(Br)cn1)c1cc(Cl)ccc1O (centres undefined)	?	.	.
CN(Cc1nc2ccccc2c(=O)[nH]1)C(=O)c1cc(C2CC2)nn1-c1ccccc1	.	-60	.
Cc1ccc(NC(=O)C2(C)CCN2Cc2ccc(OC(C)C)cc2)cc1 (centres undefined)	/	.	.
COc1ccc(N2CCN(CC(O)COc3ccc(F)cc3)CC2)cc1 (centres undefined)	.	-66.4	.
CCOC(=O)C1=CC[C@@H](c2ccccc2)N(S(=O)(=O)c2ccc(C)cc2)[C@H]1c1ccccc1C	/	.	.
COc1ccc(OC)c(-c2cc(C(=O)Nc3c(C)nn(Cc4ccccc4Cl)c3C)no2)c1	.	.	.
CCOc1cc(/C=C2/NC(=O)NC2=O)cc([N+](=O)[O-])c1O	.	-86	.
O=C(NNC1CCN(Cc2ccccc2)CC1)c1ccccc1	.	.	.
C1=C[C@H]2CCCN3CC[C@@H]([C@@H]2[C@]32CO2)[C@H]1CCOCc1ccccc1	/	.	.
COC(=O)C(C)(C(=O)OC)c1ccc([N+](=O)[O-])cn1	.	.	.
